# Laboratory results taken from PubChem BioAssay.
# A number with no mark means an inactive call. This is one part of the list. Calls of active or inactive are those of the source.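 How the source made its calls, unless noted: active means inhibition above the hit cutoff set in the earlier primary screen (cut at about 27% in these data); inactive means the rest.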
# Legend:
# [1] = biological target: Protein phosphatase methylesterase 1 (Homo sapiens) (UniProt Q9Y570); test: PME-1 inhibitor activity retest, confirmation, biochemical, fluorescence polarization, FP-Rh probe, triplicate (AID 2171); details: recombinant PME-1, FP-Rh probe fluorescence polarization; at 5.9 µM; hits give high values;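 further: 0% = enzyme with DMSO and 100% = wells lacking PME-1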
# Chain of Protein phosphatase methylesterase 1 (Homo sapiens) (Q9Y570 whole entry, looked up): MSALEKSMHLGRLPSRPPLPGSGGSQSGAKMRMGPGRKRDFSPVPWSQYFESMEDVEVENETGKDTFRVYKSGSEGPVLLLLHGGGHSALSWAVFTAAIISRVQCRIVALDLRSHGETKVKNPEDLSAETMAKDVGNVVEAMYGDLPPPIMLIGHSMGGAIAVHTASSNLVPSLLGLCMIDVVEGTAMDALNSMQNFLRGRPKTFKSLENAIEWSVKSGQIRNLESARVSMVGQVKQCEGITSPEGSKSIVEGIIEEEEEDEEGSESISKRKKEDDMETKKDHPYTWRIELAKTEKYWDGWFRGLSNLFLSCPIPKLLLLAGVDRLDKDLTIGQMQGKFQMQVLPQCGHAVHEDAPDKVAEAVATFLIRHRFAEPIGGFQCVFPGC
# [2] = biological target: Bcl-2-like protein 1 (Homo sapiens) (UniProt Q07817); test: Bcl-xL inhibitors blocking Bim BH3 binding, confirmation, counter-screen for MCL1 inhibitor project, biochemical, fluorescence polarization (AID 2166;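 active means inhibition above a cutoff equal to the mean inhibition of all tested compounds plus 3 SD, cut at about 30% in these data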); details: GST-Bcl-xL / FITC-Bim BH3 peptide FP binding; at 10.9 µM; hits give high values
# Chain of Bcl-2-like protein 1 (Homo sapiens) (Q07817 whole entry, looked up): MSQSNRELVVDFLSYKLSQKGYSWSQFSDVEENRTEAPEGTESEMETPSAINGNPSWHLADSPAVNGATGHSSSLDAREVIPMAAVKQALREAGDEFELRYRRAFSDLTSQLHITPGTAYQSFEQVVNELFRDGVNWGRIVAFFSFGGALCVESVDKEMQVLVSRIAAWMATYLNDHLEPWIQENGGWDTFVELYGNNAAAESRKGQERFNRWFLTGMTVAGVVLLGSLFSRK
# [3] = biological target: Induced myeloid leukemia cell differentiation protein Mcl-1 (Homo sapiens) (UniProt Q07820); test: inhibitors of MCL1 binding to BIM-BH3, confirmation, biochemical, fluorescence polarization, triplicate (AID 2168;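 active means inhibition above the average of all tested compounds plus 3 SD, cut at about 40% in these data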;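 further: 0% = DMSO wells and 100% = unlabeled Bim-BH3 control peptide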); details: GST-MCL1 / FITC-Bim-BH3 fluorescence polarization; at 10.9 µM; hits give high values
# Chain of Induced myeloid leukemia cell differentiation protein Mcl-1 (Homo sapiens) (Q07820 whole entry, looked up): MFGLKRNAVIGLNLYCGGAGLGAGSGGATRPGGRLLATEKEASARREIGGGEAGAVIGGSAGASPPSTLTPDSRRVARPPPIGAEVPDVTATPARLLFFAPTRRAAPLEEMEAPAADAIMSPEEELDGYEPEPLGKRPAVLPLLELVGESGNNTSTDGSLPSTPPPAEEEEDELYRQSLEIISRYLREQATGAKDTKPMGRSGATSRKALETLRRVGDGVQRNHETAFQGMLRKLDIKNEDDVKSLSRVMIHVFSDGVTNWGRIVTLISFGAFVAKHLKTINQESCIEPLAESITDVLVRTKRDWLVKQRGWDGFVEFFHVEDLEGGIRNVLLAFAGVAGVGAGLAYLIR
# [4] = growth loss of phage-infected E. coli expressing H. pylori AddAB, confirmation, AddAB inhibitor project, absorbance, E. coli V3065, T4 phage, triplicate (AID 488942;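 active means mean inhibition above a set limit taken from the earlier primary screen, cut at about 13% in these data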;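 further: higher means less bacterial growth since AddAB block lets phage replicate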); details: OD, at 11.9 µM, hits give high values, T4 phage with gene 2 nonsense mutations
# [5] = growth loss of RecBCD+ E. coli with mutant T4 phage, counter-screen for AddAB inhibitor project, absorbance, V66 E. coli (AID 488955;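 active means mean inhibition above the mean of solvent-only control wells plus 3 SD, cut at about 4% in these data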;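 further: optical density read after an 18 h incubation at 37 °C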); details: OD growth, at 11.9 µM, hits give high values
# [6] = bacterial viability inhibition counter-screen, confirmation, counter-screen for AddAB inhibitor project, absorbance (AID 488956; in the data active means inhibition above about 25%); details: absorbance (AddAB counterscreen), at 11.9 µM, hits give high values
# [7] = growth loss of phage-infected RecBCD+ E. coli, confirmation, RecBCD inhibitor project, absorbance, E. coli V66, T4 gene 2 phage (AID 651982;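 active means mean inhibition over triplicates exceeding the hit threshold derived in the original primary screen, cut at about 11% in these data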); details: E. coli V66 + T4 2- phage, growth OD; at 11.9 µM; hits give high values
# [8] = E. coli viability inhibition, counter-screen for RecBCD inhibitor project, absorbance, high throughput (AID 651983; in the data active means inhibition above about 20%;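 further: E. coli strain V66 grown with compound alone and no phage infection; 0% = bacteria with DMSO vehicle only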); details: absorbance (OD) growth, at 11.9 µM, hits give high values
# [9] = growth loss of phage-infected AddAB-carrying E. coli, confirmation, counter-screen for RecBCD inhibitor project, absorbance, E. coli V3065, T4 phage (AID 651984;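 active means mean inhibition above the solvent-only control wells' mean plus 3 SD, cut at about 22% in these data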;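 further: higher means less bacterial growth from phage killing when AddAB is blocked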); details: E. coli expressing H. pylori AddAB + T4 phage, OD growth; at 11.9 µM; hits give high values; gene 2 mutant T4, recBCD-deleted host
# [10] = compounds interfering with TAMRA-BSA probe, counter-screen for TCR-CD3 interaction inhibitor project, biochemical, fluorescence, TAMRA-labeled BSA (AID 652035; in the data active means inhibition above about 23%;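 further: 0% = buffer low control and 100% = reference high control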); details: TAMRA-labeled BSA probe fluorescence counterscreen; at 9.4 µM; hits give high values
# [11] = test system: T-cell receptor (TCR)-CD3 interaction, human; test: TCR-CD3 interaction inhibitors, retest, confirmation, biochemical, fluorescence, TAMRA-labeled TCR probe (AID 652036; in the data active means inhibition above about 19%); details: TAMRA-labeled TCR probe fluorescence binding assay; at 9.4 µM; hits give high values
# [12] = biological target: Insulin-degrading enzyme (Homo sapiens) (UniProt P14735); test: human IDE inhibitors in live cells, confirmation, fluorescence polarization, HEK cells, FAbetaB substrate (AID 435028;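 active means mean inhibition across triplicate wells above the cutoff set by the earlier primary insulin-degrading enzyme screen, cut at about 16% in these data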;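 further: 0% = DMSO wells and 100% = 60 µM reference IDE inhibitor Ii1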); details: FAbetaB cleavage, at 5.59 µM, hits give high values
# Chain of Insulin-degrading enzyme (Homo sapiens) (P14735 whole entry, looked up): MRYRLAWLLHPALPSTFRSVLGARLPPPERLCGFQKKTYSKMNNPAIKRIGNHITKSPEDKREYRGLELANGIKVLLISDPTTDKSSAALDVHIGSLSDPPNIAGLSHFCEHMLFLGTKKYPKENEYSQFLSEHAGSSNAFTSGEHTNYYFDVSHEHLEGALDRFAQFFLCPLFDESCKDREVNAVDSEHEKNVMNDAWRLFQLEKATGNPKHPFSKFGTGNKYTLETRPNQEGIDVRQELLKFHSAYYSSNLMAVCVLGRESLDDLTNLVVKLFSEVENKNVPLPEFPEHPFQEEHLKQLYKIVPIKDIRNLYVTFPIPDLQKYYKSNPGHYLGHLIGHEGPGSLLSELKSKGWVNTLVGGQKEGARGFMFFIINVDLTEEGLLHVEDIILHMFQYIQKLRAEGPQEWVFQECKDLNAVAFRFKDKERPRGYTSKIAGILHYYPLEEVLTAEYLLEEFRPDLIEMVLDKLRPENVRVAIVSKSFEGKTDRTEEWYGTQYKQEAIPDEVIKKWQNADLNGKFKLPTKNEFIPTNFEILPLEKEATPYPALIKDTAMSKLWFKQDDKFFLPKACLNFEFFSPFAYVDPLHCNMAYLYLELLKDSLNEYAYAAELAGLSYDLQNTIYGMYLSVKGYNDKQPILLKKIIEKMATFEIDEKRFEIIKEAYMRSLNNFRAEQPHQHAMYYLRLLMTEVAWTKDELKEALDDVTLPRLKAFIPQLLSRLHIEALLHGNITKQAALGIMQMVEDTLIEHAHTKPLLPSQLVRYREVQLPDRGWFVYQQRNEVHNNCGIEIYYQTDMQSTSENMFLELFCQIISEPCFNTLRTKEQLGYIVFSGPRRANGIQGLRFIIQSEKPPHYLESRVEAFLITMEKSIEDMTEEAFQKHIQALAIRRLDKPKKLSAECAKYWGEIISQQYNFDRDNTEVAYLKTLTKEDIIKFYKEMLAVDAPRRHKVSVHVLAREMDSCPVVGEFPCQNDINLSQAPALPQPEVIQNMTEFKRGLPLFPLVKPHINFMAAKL
# [13] = cytotoxicity in HEK cells, cytotoxicity control for IDE inhibitor project, cell-based, luminescence (AID 449730; in the data active means inhibition above about 22%;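 further: 0% = vehicle wells and 100% = reference cytotoxic drug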); details: HEK293 cytotoxicity, ATP luminescence; at 5.59 µM; hits give high values
# [14] = biological target: Platelet-activating factor acetylhydrolase (Homo sapiens) (UniProt Q13093); test: pPAFAH (PLA2G7) enzyme inhibitors, confirmation, biochemical, fluorescence polarization, human (AID 463230;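 active means mean inhibition of the triplicate above the hit cutoff set for the earlier primary screen, cut at about 25% in these data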;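 further: 0% = enzyme with DMSO and 100% = wells lacking pPAFAH enzyme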); details: recombinant pPAFAH, FP-Rh probe fluorescence polarization; at 3.39 µM; hits give high values
# Chain of Platelet-activating factor acetylhydrolase (Homo sapiens) (Q13093 whole entry, looked up): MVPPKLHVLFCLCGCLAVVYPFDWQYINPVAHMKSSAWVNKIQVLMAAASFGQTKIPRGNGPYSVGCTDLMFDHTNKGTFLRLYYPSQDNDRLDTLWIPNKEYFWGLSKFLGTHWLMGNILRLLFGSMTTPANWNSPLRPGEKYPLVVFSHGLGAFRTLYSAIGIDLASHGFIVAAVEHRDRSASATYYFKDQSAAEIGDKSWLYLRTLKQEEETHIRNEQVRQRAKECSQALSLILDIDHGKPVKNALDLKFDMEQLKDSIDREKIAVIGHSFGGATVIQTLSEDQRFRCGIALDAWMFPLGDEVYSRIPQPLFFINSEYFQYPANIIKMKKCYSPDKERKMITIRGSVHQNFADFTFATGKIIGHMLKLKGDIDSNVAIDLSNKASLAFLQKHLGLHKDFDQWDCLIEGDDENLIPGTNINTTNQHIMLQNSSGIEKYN
# [15] = biological target: (Lyso)-N-acylphosphatidylethanolamine lipase (Mus musculus) (UniProt Q8VD66); test: ABHD4 inhibitors, retest, confirmation, biochemical, fluorescence polarization, mouse (AID 720658;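 active means mean inhibition across replicates above the hit cutoff set in the primary screen, cut at about 30% in these data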;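 further: 0% = wild-type ABHD4 with DMSO and 100% = catalytically dead S159A mutant with DMSO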); details: purified mABHD4, FP-Rh probe fluorescence polarization; at 8.92 µM; hits give high values
# Chain of (Lyso)-N-acylphosphatidylethanolamine lipase (Mus musculus) (Q8VD66 whole entry, looked up): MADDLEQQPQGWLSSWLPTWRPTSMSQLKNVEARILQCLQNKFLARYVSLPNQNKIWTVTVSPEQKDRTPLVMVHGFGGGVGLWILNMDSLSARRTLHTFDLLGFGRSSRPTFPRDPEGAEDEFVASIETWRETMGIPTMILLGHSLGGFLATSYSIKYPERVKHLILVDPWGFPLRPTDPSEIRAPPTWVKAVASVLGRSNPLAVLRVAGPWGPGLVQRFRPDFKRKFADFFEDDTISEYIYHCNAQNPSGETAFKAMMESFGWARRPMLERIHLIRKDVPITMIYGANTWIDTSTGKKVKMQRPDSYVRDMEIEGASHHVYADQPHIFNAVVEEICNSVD
# [16] = biological target: Protein-arginine deiminase type-4 (Homo sapiens) (UniProt Q9UM07); test: human PAD4 inhibitors, confirmation, biochemical, fluorescence polarization (AID 488796;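 active means mean inhibition across replicates above the hit cutoff set by the earlier primary screen, cut at about 15% in these data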;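 further: inhibitors block active-site labeling by the probe so polarization falls; 0% = PAD4 with probe and DMSO and 100% = probe without PAD4 enzyme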); details: recombinant PAD4, RCA probe fluorescence polarization; at 6.36 µM; hits give high values
# Chain of Protein-arginine deiminase type-4 (Homo sapiens) (Q9UM07 whole entry, looked up, the tested form may be a part): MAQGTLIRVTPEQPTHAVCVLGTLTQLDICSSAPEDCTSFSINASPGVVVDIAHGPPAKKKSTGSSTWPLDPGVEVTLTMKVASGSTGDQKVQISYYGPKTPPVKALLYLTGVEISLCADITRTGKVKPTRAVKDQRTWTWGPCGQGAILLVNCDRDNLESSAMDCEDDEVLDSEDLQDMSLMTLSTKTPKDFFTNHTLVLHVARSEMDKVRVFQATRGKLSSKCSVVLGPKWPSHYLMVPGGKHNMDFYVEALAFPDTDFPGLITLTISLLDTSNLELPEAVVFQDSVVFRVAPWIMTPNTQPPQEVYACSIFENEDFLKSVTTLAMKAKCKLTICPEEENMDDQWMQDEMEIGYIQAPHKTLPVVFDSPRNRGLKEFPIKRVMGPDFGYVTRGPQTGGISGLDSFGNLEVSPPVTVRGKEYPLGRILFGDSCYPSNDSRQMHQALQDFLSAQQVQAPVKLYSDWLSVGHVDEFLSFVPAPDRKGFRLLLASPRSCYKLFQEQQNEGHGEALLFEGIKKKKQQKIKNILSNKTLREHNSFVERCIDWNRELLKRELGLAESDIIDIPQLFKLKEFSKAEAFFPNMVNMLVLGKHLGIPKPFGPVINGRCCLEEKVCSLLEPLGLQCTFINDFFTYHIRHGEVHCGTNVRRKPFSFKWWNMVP
# [17] = biological target: Oxysterols receptor LXR-beta (Homo sapiens) (UniProt P55055); test: LXR agonists, Gal4 luciferase reporter, confirmation, counter-screen for hcDAF-12 agonist project, cell-based, luminescence, HEK293, H. contortus campaign (AID 743027;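 active means mean percent activation of the reporter above a cutoff set as the average over tested compounds plus their standard deviation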); details: HEK293 Gal4-LXR tk-luc reporter, 24 h, at 6.8 µM, hits give high values, normalized: DMSO 0%, positive control 100%
# Chain of Oxysterols receptor LXR-beta (Homo sapiens) (P55055 whole entry, looked up, the tested form may be a part): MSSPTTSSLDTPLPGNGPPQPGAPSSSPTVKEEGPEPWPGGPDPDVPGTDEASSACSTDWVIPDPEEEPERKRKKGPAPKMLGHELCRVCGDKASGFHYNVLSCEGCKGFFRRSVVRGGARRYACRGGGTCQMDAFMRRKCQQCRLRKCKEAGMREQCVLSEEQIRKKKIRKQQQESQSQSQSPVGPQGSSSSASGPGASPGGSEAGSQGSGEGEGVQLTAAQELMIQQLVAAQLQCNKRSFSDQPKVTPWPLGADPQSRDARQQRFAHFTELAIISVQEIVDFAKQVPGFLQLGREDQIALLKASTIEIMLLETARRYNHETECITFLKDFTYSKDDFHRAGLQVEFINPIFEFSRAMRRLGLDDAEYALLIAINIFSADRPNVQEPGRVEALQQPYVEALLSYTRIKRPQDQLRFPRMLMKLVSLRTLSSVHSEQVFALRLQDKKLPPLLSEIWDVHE
# [18] = test system: Nuclear hormone receptor DAF-12 (Haemonchus contortus); test: H. contortus DAF-12 receptor agonists, confirmation, cell-based, luminescence, HEK293, lit1-tk-luc, triplicate (AID 743032;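 active means mean activation across triplicate tests above the threshold derived from the earlier primary screen, cut at about 5.5% in these data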;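 further: 0% = DMSO only wells and 100% = 3 µM Δ7-dafachronic acid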); details: HEK293 hcDAF-12 lit1-tk-luc reporter, at 6.8 µM, hits give high values, % of Δ7-dafachronic acid response
compound,measurement,setting,value
CCOC(=O)C1CCCN(C(=O)C2c3ccccc3Oc3ccccc32)C1 (stereo not given),inhibition,[1],16%
C=C1c2c(Cl)ccc(O)c2C(O)=C2C(=O)[C@]3(O)C(O)=C(C(N)=O)C(=O)[C@@H](N(C)C)[C@@H]3[C@@H](O)C12 (stereo not given in full),inhibition,[2],37.7% (active)
same,inhibition,[3],79% (active)
same,inhibition,[4],102% (active)
same,inhibition,[5],101% (active)
same,inhibition,[6],104% (active)
same,inhibition,[7],102% (active)
same,inhibition,[8],105% (active)
same,inhibition,[9],104% (active)
same,inhibition,[10],-9.22%
same,inhibition,[11],20.7% (active)
CN(C)c1ccc(CNC(=O)CN(C)S(=O)(=O)c2cccc3cccnc23)cc1,inhibition,[1],32.8% (active)
Cc1cc2nc3c(=O)n(Cc4ccccc4)c(=O)[nH]c3nc2cc1N,inhibition,[2],198% (active)
same,inhibition,[12],66.8% (active)
same,inhibition,[13],8.2%
same,inhibition,[14],29.3% (active)
same,inhibition,[15],82.2% (active)
CC(C)(C)c1cc(C(=O)N/N=C/c2ccc(-c3ccccc3[N+](=O)[O-])o2)n[nH]1,inhibition,[1],1.81%
O=[N+]([O-])c1ccccc1N/N=C/c1c[nH]c2ccccc12,inhibition,[1],42.3% (active)
C=CCn1c(O)c(N=Nc2ccccc2O)c2ccccc21,inhibition,[1],29.2% (active)
C/C(=N/Nc1ccnc2cc(Cl)ccc12)c1ccc(O)cc1,inhibition,[1],10.9%
Cc1nn(Cc2ccccc2)c(C)c1CNC(=O)c1ccc(F)c(S(=O)(=O)N2CCOCC2)c1,inhibition,[2],9.04%
same,inhibition,[3],4.37%
same,inhibition,[16],3.62%
Cc1cc(C)c(/C=C2\C(=O)Nc3ccccc32)[nH]1,inhibition,[2],147% (active)
same,inhibition,[3],168% (active)
same,inhibition,[12],83.6% (active)
same,inhibition,[13],5.65%
same,activation,[17],0.33%
same,activation,[18],7.13% (active)
